The values that follow come from PubChem BioAssay (NCI).

Compounds without any hit were thinned out: in the full panel of roughly 83,000, 20% have a hit.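 A percent growth of 40 corresponds to 60% growth inhibition; 0 means no net growth; -100 means all cells died. Active threshold: below 10.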 A number with no mark means an inactive call. Activity calls are given as the source filed them.

Common to all, as to assay: NCI-60 one-dose screen, 48 h (100 = growth as untreated, 0 = no growth, -100 = all killed)
Common to all, as to details: 10 µM unless noted

Experiment [1] has as its system DU-145 prostate.
Experiment [2] deals with K-562 leukemia.
For experiment [3], the system named is MALME-3M melanoma.
The subject of experiment [4] is MDA-MB-231 breast.
For experiment [5], the system named is RXF 393 renal.
For experiment [6], the system named is SF-268 CNS.
Experiment [7] concerns SF-295 CNS.
Experiment [8] deals with SF-539 CNS.
In experiment [9] the test system is UACC-257 melanoma.
The subject of experiment [10] is M14 melanoma.

On to `Cn1cc(-c2csc(-c3c[nH]c4ccc(Br)cc34)n2)c2cnccc21`, for which the growth in experiment [1] was -91.7% (active); in experiment [2], -53.8% (active); in experiment [3] it was -88.7% (active); in experiment [4], -81.4% (active); in experiment [5], -94.9% (active); in experiment [6], -75.5% (active). For the same compound, the growth in experiment [7] is -86.6% (active); in experiment [8] it was -96.4% (active); in experiment [9], -50.2% (active); in [10] it was -81.7% (active).
In the case of `COc1ccc(C/C(C)=C(/c2ccc(OCCN3CCCCC3)cc2)c2ccc(OC(=O)NCc3ccccc3)cc2)cc1`, the growth in experiment [1] was -97.2% (active); in experiment [2], -56.3% (active); in experiment [3], -87.3% (active); in experiment [4], -86.9% (active); in [5] it was -91.4% (active); in experiment [6], -76.6% (active). The growth in [7] is -94.8% (active); in [8], -92.5% (active); in [9], -83.2% (active); in experiment [10], -92.3% (active).
On to `Cc1ccc(Sc2oc(-c3ccc(C)cc3)nc2[P+](c2ccccc2)(c2ccccc2)c2ccccc2)cc1`, for which the growth was 11.6% in experiment [1]; 4.98% (active) in experiment [2]; -41.1% (active) in experiment [3]; -12.5% (active) in experiment [4]; -18.8% (active) in experiment [5]; 10.9% in experiment [6]. Also, the growth in [7] is 9.9% (active); in experiment [8] it was -5.1% (active); in experiment [9], 0.818% (active); in experiment [10] it was 7.37% (active).
Regarding `Fc1cccc(CNc2c3ccccc3nc3ccccc23)c1F`, the growth is 76.7% in experiment [1]; 43.4% in experiment [2]; 94.1% in experiment [3]; 58.2% in experiment [4]; 59.5% in [5]; 83.4% in experiment [6]. The growth is 53.7% in experiment [7], 55.5% in [8], 92.9% in experiment [9] and 70.6% in [10].
Regarding `N#Cc1c(-c2ccc(Cl)cc2)nc(NN=Cc2cccc(O)c2)nc1N1CCOCC1`, the growth in experiment [1] was 63.4%; in experiment [2], 45.1%; in [3] it was 104%; in experiment [4], 95.9%; in experiment [5], 24.1%; in experiment [6], 81.9%. In addition, the growth in experiment [7] was 97.1%; in experiment [8], 67.8%; in experiment [9], 86.5%; in experiment [10], 66.6%.
With `O=C(c1ccccc1)C1C(=O)N2C(=S)N(c3ccccc3)C(=O)C2C1c1ccc(Cl)cc1` (stereo not given), the growth was 109% in experiment [1]; 99.1% in [2]; 88.1% in [3]; 90.4% in experiment [4]; 90.4% in experiment [5]; 97.5% in experiment [6]. Moreover, the growth in experiment [7] was 94.2%; in experiment [8], 98%; in experiment [9], 101%; in experiment [10], 96.3%.
For the compound `CC1(C)CC2=C3C=C[C@@H]4[C@@]5(C)CCC(=O)C(C)(C)[C@@H]5CC[C@@]4(C)[C@]3(C)CC[C@@]2(C(=O)O)CC1=O`, the growth was 97.2% in experiment [1]; 92.1% in experiment [2]; 39.1% in experiment [3]; 75.3% in [4]; 54.8% in experiment [5]; 53.3% in [6]. Moreover, the growth in [7] was 75.3%; in experiment [8] it was 65.7%; in [9] it was 43.2%; in [10], 46.8%.
Regarding `CCO/C=N/C1=C(C#N)C(c2ccc(OC)cc2)c2sc3c(F)cccc3c2O1` (stereo not given), the growth is 35.8% in experiment [1]; 15.1% in [2]; 60% in experiment [3]; 34.6% in [4]; 3.81% (active) in experiment [5]; 44.2% in experiment [6]. Also, the growth is 16.6% in [7], -23.7% (active) in experiment [8], 71.6% in experiment [9] and 22.6% in experiment [10].
Consider `O=C(COc1ccc(-c2nc3ccccc3[nH]2)cc1)N=Nc1c(O)[nH]c2ccc(Cl)cc12`, for which the growth in [1] was 91.9%; in experiment [2], 2.09% (active); in [3] it was 93.3%; in experiment [4] it was 84.6%; in experiment [5], 88.2%; in [6], 99.3%. Moreover, the growth in [7] is 91.2%; in [8] it was 93.3%; in experiment [9] it was 104%; in experiment [10], 87%.
For `N#Cc1cccc(F)c1`, the growth is 125% in experiment [1]; 94.4% in experiment [2]; 110% in experiment [3]; 101% in experiment [4]; 114% in [5]; 110% in [6]. Moreover, the growth in experiment [7] is 109%; in experiment [8] it was 88.9%; in [9], 110%; in [10] it was 102%.
Regarding `N#C/C(=C/c1ccc([N+](=O)[O-])cc1)n1nnc2cc(F)c(F)cc21`, the growth in experiment [1] was 54.2%; in experiment [2], 13.9%; in [3], 74.8%; in experiment [4], 84.7%; in [5], 83.3%; in [6], 90.5%. For the same compound, the growth in experiment [7] was 91.4%; in experiment [8] it was 20.7%; in experiment [9], 65.5%; in [10] it was 70.1%.
As for `Clc1ccc(CNc2c3ccccc3nc3ccccc23)cc1`, the growth is 54.8% in [1]; 4.34% (active) in experiment [2]; 39.6% in experiment [3]; 54.8% in experiment [4]; 29.7% in experiment [5]; 67.9% in experiment [6]. The growth in experiment [7] was 59.6%; in [8], 30.3%; in experiment [9], 76.1%; in experiment [10], 53.3%.
For the compound `OCCNCCCOc1ccc2ncnc(Nc3ccc(Oc4cccc(C(F)(F)F)c4)c(Cl)c3)c2c1`, the growth in experiment [1] is 16.3%; in experiment [2], 1.39% (active); in experiment [3], 41.1%; in experiment [4], -18% (active); in experiment [5], -49.3% (active); in experiment [6], 56%. Besides, the growth in [7] was 39.7%; in [8] it was -46.3% (active); in experiment [9], 54.9%; in [10] it was -60.3% (active).
Take `CCn1c(SCC(=O)c2ccc(Br)cc2)nnc1-c1ccncc1`: the growth in experiment [1] is 103%; in experiment [2] it was 91.5%; in [3], 105%; in experiment [4], 106%; in experiment [5], 113%; in [6] it was 96.5%. For the same compound, the growth in experiment [7] is 101%; in experiment [8] it was 99.3%; in experiment [9], 107%; in [10] it was 108%.
Regarding `C/C(Nc1ccc(Cl)c(Cl)c1)=C1\CCOC1=O`, the growth in experiment [1] is 106%; in experiment [2], 86.8%; in experiment [3], 109%; in experiment [4], 95%; in experiment [5], 92.2%; in experiment [6] it was 106%. The growth is 86.7% in experiment [7], 98.5% in [8], 98.3% in experiment [9] and 81.3% in [10].
As to `O=C(CSc1nc2ccc([N+](=O)[O-])cc2[nH]1)Nc1ccc(F)cc1`, the growth is 66.8% in experiment [1]; 42.1% in [2]; 36.3% in [3]; 80.3% in experiment [4]; 87.8% in experiment [5]; 68.8% in experiment [6]. The growth was 52.1% in experiment [7], 79.8% in experiment [8], 44.5% in [9] and 59.9% in [10].
As to `N=C(N)c1ccc(-c2ccc(-c3ccc(F)cc3)o2)o1`, the growth was 28.7% in experiment [1]; -28.5% (active) in experiment [2]; 41.6% in experiment [3]; 8.5% (active) in experiment [4]; 39.6% in [5]; 30% in experiment [6]. The growth in experiment [7] is 31.4%; in experiment [8], 21.9%; in experiment [9] it was 57.7%; in experiment [10], -54.1% (active).
Turning to `CC(=O)OCc1nc(C#N)c(N(C)C)o1`, the growth in experiment [1] is 110%; in experiment [2], 99.2%; in experiment [3] it was 97.8%; in [4] it was 94.9%; in [5], 87.6%; in experiment [6] it was 99.6%. The growth in experiment [7] is 108%; in [8], 92.1%; in experiment [9], 92.8%; in experiment [10], 99.8%.
Regarding `Brc1c2c(c(Br)c3ccccc13)CCCC2`, the growth in experiment [1] is 110%; in experiment [2] it was 94.7%; in experiment [3], 108%; in experiment [4], 91%; in experiment [5], 101%; in experiment [6] it was 104%. The growth in [7] was 101%; in experiment [8], 102%; in experiment [9] it was 89.8%; in experiment [10], 99.1%.
As for `COc1ccc(-c2nc(/C=C3\SC(=NCc4ccccc4)NC3=O)c3ccccn23)cc1`, the growth in [1] was -88.6% (active); in experiment [2], 18.4%; in [3], -33.1% (active); in experiment [4], -13.9% (active); in experiment [5], -86.7% (active); in experiment [6] it was -37.4% (active). For the same compound, the growth was 17.5% in [7], -43.4% (active) in experiment [8], -17% (active) in [9] and -95.7% (active) in experiment [10].
For the compound `O=S(=O)(Nc1ccc(Cl)cc1)c1ccc(-c2cnc(C3CC3)o2)cc1`, the growth in experiment [1] is 12.6%; in experiment [2], 9.33% (active); in [3], 46.3%; in experiment [4] it was 26.9%; in experiment [5], -10.1% (active); in experiment [6], 43.5%. The growth was 33.6% in experiment [7], -14.6% (active) in experiment [8], 56.1% in experiment [9] and 22% in experiment [10].
With `COC(=O)c1cc(-c2ccc(S(C)(=O)=O)cc2)[nH]c1N/N=C/c1c(Cl)cccc1Cl`, the growth in experiment [1] was 4.36% (active); in experiment [2] it was -1.67% (active); in experiment [3], 4.13% (active); in experiment [4], 50.9%; in [5] it was -2.32% (active); in experiment [6], 37.1%. For the same compound, the growth was -28.2% (active) in experiment [7], -19.8% (active) in experiment [8], 60.3% in [9] and -8.67% (active) in [10].
Consider `CCOC(=O)c1cc(C(=O)c2cc(OC)c(OC)c(OC)c2)n2ccc(-c3ccncc3)cc12`, for which the growth is 103% in experiment [1]; 98.7% in [2]; 87.5% in [3]; 70.2% in experiment [4]; 95.3% in [5]; 96.4% in experiment [6]. The growth in experiment [7] was 113%; in [8] it was 93.9%; in experiment [9] it was 80.8%; in experiment [10], 101%.
In the case of `N#C/C(=C\c1ccc(-c2ccc(Cl)cc2)o1)C(=O)Nc1ncc(Cc2ccc(Cl)cc2)s1`, the growth is 19.6% in [1]; 62.2% in experiment [2]; 5.36% (active) in [3]; 36.7% in experiment [4]; 109% in [5]; 71.6% in [6]. In addition, the growth in [7] was 9.09% (active); in experiment [8] it was 27.1%; in experiment [9], -28.3% (active); in [10] it was 39.1%.
`CCOC(=O)C#Cc1c(C(=O)OCC)nnn1[C@@H]1O[C@H](CO)[C@H]2OC3(CCCCC3)O[C@H]21`: the growth was 52.1% in experiment [1]; 5.02% (active) in experiment [2]; 55.1% in [3]; 95.6% in [4]; 9.92% (active) in [5]; 94.6% in [6]. The growth in [7] was 101%; in [8], 81.1%; in experiment [9], 46.8%; in [10], 59.4%.
`O=S(=O)(NCCNc1nccc(-c2c(-c3cccc(F)c3)nc3occn23)n1)c1ccc(Br)cc1`: the growth in [1] was 90.4%; in experiment [2] it was 69.1%; in experiment [3], 76.9%; in experiment [4] it was 82.3%; in [5], 68.3%; in experiment [6], 90.7%. Also, the growth in [7] was 99.4%; in [8] it was 92%; in experiment [9] it was 98.4%; in experiment [10], 79.8%.
